For 28 molecules, outcome and AC50 results are on record in PubChem BioAssay (EPA / NIEHS).

The nature of assay [1]: ATG_CRE_CIS: Attagene CIS-FACTORIAL HepG2 Assay for human cAMP Responsive Element (CRE) binding protein 3 (AID 2282926). The settings on record: HepG2 CRE cis-reporter, Attagene multiplexed mRNA; actives raise or lower the signal. The method, boiled down: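 HepG2 cells transiently transfected with cis-element-driven multiple reporter transcription units; CRE reporter mRNA measured 24 h after dosing by RT-PCR, 6-FAM labelling, HpaI digestion and capillary electrophoresis. Bidirectional fit versus DMSO baseline.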

For assay [2], the target named is CCAAT/enhancer-binding protein beta (Homo sapiens) (UniProt P17676). Kind of assay: ATG_C_EBP_CIS: Attagene CIS-FACTORIAL HepG2 Assay for human CCAAT/Enhancer Binding Protein (C/EBP) beta (AID 2282927). The settings on record: HepG2 Attagene cis-factorial transcription factor reporter; actives raise or lower the signal. A digest of the protocol: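 Endogenous C/EBPb-driven reporter transcripts measured in transfected human HepG2 cells at 24 h via RT-PCR and capillary electrophoresis of labelled fragments. Activity fitted in both directions relative to DMSO baseline.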
Sequence of CCAAT/enhancer-binding protein beta (Homo sapiens) (P17676 whole entry, looked up, the tested form may be a part): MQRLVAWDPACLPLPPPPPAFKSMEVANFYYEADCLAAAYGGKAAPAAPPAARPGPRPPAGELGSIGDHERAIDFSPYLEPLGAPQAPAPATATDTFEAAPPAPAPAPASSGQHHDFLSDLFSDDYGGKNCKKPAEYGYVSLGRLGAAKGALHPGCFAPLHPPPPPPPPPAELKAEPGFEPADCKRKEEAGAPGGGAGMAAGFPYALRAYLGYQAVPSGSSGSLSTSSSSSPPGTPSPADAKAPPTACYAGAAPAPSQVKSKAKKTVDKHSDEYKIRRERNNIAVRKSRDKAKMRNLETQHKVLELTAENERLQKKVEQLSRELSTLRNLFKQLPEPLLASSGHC

Assay [3] is described as follows: ATG_CMV_CIS: Attagene CIS-FACTORIAL HepG2 Assay for human CMV (Internal Marker) (AID 2282928).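 Note: endpoint acts as a background internal control marker rather than a target.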 The settings on record: HepG2 CMV promoter reporter, transcription factor profiling; actives raise or lower the signal. A digest of the protocol: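 CMV internal-marker background readout in transiently transfected HepG2 cells bearing cis-regulated reporter units. Reporter mRNA is measured 24 h after dosing by RT-PCR and capillary electrophoresis, with bidirectional fitting against DMSO.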

A short description of assay [4]: ATG_DR4_LXR_CIS: Attagene CIS-FACTORIAL HepG2 Assay for human Liver X Receptor (LXR), DR4 submotif (AID 2282929). The settings on record: HepG2 Attagene DR4 cis-reporter, mRNA transcription; actives raise or lower the signal. The method, boiled down:
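The endpoint is DR4-element-driven reporter transcripts after 24 h chemical exposure of transfected HepG2 cells. These were measured via RT-PCR and capillary electrophoresis, and gain or loss of signal was fitted relative to DMSO controls.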

For assay [5], the target named is Aryl hydrocarbon receptor (Homo sapiens) (UniProt P35869). Kind of assay: ATG_Ahr_CIS: Attagene CIS-FACTORIAL HepG2 Assay for human Aryl Hydrocarbon Receptor (Ahr) (AID 2282930). The settings on record: HepG2 AhR cis-factorial reporter transcription; actives raise or lower the signal. A digest of the protocol: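 Reporter mRNA levels, quantified by RT-PCR and fluorescent capillary electrophoresis, reflect endogenous AhR transcriptional activity in HepG2 cells carrying transfected cis-promoter reporter constructs. Readout at 24 h post-dose; gain or loss fitted against DMSO baseline.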
Sequence of Aryl hydrocarbon receptor (Homo sapiens) (P35869 whole entry, looked up): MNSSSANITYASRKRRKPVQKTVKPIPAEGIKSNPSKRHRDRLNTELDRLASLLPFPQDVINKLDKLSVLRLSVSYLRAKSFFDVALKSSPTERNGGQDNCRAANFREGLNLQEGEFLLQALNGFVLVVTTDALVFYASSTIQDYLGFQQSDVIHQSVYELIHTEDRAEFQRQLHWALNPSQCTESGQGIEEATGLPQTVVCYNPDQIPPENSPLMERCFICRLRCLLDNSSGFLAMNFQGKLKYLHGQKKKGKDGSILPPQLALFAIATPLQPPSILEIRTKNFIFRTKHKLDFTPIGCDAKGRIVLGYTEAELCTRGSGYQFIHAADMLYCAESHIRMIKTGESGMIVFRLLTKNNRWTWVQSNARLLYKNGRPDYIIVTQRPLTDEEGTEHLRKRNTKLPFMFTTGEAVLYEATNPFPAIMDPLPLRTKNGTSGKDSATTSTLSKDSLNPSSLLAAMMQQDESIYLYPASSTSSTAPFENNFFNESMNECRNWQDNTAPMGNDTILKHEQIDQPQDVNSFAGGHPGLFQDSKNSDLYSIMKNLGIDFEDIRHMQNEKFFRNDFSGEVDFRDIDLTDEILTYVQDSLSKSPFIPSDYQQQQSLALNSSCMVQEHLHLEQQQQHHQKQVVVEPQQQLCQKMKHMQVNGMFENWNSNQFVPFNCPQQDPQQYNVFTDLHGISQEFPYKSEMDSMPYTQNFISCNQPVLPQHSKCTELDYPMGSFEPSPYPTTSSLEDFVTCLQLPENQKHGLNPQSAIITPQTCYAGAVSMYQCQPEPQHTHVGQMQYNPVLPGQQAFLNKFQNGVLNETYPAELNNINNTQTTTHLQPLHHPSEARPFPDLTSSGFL

A short description of assay [6]: ATG_AP_1_CIS: Attagene CIS-FACTORIAL HepG2 Assay for human Activator Protein 1 (AP-1) (AID 2282931). The settings on record: HepG2 Attagene cis-factorial AP-1 reporter mRNA; actives raise or lower the signal. A digest of the protocol: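 Readout is reporter transcript level from endogenous transcription factor activity, quantified by RT-PCR with fluorescent primer extension and capillary electrophoresis. Transiently transfected HepG2 cells, 24 h exposure. Curves fitted both directions versus DMSO.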

Assay [7] is described as follows: ATG_AP_2_CIS: Attagene CIS-FACTORIAL HepG2 Assay for human Activator Protein 2 (AP-2) (AID 2282932). The settings on record: HepG2 AP-2 cis-reporter, Attagene transcription factor profiling; actives raise or lower the signal. The method, boiled down:
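HepG2, transient MRTU transfection, cis-regulated reporters; 24 h compound exposure; RNA isolated, RT-PCR, 6-FAM labelling, HpaI digest, CE fluorescence. DMSO = negative control/baseline, bidirectional fit.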

Assay [8] addresses Retinoic acid receptor alpha (Homo sapiens) (UniProt P10276). As to the kind of experiment: ATG_DR5_RAR_CIS: Attagene CIS-FACTORIAL HepG2 Assay for human Retinoic Acid Receptor Alpha (RARE), DR5 submotif (AID 2282934).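 For AC50: reporter responds to endogenous RAR alpha beta and gamma in HepG2 not RARA alone.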 The settings on record: HepG2 Attagene cis-factorial RARE DR5 reporter, mRNA; actives raise or lower the signal. A digest of the protocol:
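Reporter transcripts from a DR5-regulated unit, measured via RT-PCR plus capillary electrophoresis, reflect endogenous RAR activity in transiently transfected human HepG2 liver cells. Exposure lasted 24 h; gain or loss of signal scored against DMSO.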

A short description of assay [9]: ATG_BRE_CIS: Attagene CIS-FACTORIAL HepG2 Assay for human Bone Morphogenetic Protein (BMP) Response Element (BRE) (AID 2282933). The settings on record: HepG2 BMP response element reporter, Attagene transcription factor profiling; actives raise or lower the signal. The method, boiled down: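 Transient MRTU transfection of human HepG2 liver cells; 24 h compound treatment; total RNA isolated, reverse-transcribed, PCR-amplified, 6-FAM labelled, HpaI-cut, capillary electrophoresis. DMSO = negative control/baseline, bidirectional fit.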

A short description of assay [10]: APR_HepG2_NuclearSize_72hr: Apredica 72-hour HepG2 Assay for Nuclear Size (AID 2282925). The settings on record: high-content imaging, actives raise or lower the signal. A digest of the protocol:
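HepG2; cpd 0.39–200 uM, 10 conc, duplicate; 72 h; DMSO 0.5% v/v; fix 3.7% formaldehyde 30 min RT; Triton permeabilization; Hoechst 2 ug/mL; HCS imaging 20x; nuclear diameter; gain/loss fit vs DMSO.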

More than one record can exist for a structure, and the calls need not agree. Active and inactive are the calls of the source. Rule for the calls: active = hit-call score of the fitted dose curve at least 0.9, where 1 is the maximum; inactive = score below 0.9.

Sequence of Retinoic acid receptor alpha (Homo sapiens) (P10276 whole entry, looked up): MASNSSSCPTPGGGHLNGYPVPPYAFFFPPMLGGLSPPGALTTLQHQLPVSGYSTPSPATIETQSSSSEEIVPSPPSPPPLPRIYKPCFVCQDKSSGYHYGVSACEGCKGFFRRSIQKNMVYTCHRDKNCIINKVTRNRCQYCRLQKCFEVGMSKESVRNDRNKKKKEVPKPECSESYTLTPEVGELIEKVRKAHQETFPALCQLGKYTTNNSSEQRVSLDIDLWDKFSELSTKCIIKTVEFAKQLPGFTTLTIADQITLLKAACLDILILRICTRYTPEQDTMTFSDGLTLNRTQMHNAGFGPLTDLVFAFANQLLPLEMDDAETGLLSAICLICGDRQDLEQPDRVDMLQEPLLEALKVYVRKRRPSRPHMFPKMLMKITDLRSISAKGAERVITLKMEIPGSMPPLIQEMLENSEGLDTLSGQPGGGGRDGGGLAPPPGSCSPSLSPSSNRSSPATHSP

As to `CC(O)C#N` (configuration not stated), the outcome in assay [1], in [2], in [3], in assay [4], in assay [5] and in assay [6] was inactive. In addition, the call in assay [7] and in assay [8] was inactive.

In the case of `Nc1ccc(Sc2ccc(N)cc2)cc1`, the molecule was classed as inactive in [1], in assay [2], in [3], in assay [4], in [6] and in [7]. Also, the molecule was called inactive in assay [9] and in [8]. The AC50 in [5] is 19.4 µM (active).

For the molecule `CCCCN(CC)C(=O)SCCC`, the molecule was called inactive in assay [1], in assay [2], in assay [3], in assay [4], in assay [5] and in assay [6]. In addition, the call in [7] and in assay [8] was inactive.

Regarding `c1cc2c3c(cccc3c1)CC2`, the result in [10], in assay [2], in [3], in assay [6], in assay [7] and in [9] was inactive. In assay [8], the molecule was classed as inactive.

On to `Clc1ccc(Oc2ccccc2)cc1`, for which the molecule was called inactive in assay [1], in [2], in assay [3], in [4], in [5] and in [6]. In addition, the outcome in assay [7], in assay [9] and in assay [8] was inactive.

For the molecule `O=c1[nH]c2ccccc2c(=O)o1`, the result in [1], in assay [2], in [3], in [4], in assay [6] and in assay [7] was inactive. Besides, the outcome in [9] and in [8] was inactive. Moreover, the AC50 in assay [5] is 89.5 µM (active).

For `CC(C)(C)N(NC(=O)c1ccc(Cl)cc1)C(=O)c1ccccc1`, the call in assay [1], in [2], in assay [3], in assay [4], in [6] and in assay [7] was inactive. In addition, in assay [8], the result was inactive.

As to `OCC(F)(F)OC(F)(F)C(F)(F)OC(F)(F)CO`, the call in [1], in assay [2], in assay [3], in assay [4], in assay [6] and in [7] was inactive. Also, the call in assay [9] and in assay [8] was inactive.

As to `COP(=O)(O)OC`, the call in assay [1], in assay [2], in assay [3], in assay [4], in [6] and in [7] was inactive. Besides, the call in assay [8] was inactive.

With `COC(N)=O`, the call in assay [1], in [2], in [3], in assay [4], in assay [6] and in assay [7] was inactive. In addition, in assay [8], the call was inactive.

For the molecule `O=C(O)C=CC(F)(C(F)(F)F)C(F)(F)F`, the molecule was called inactive in assay [1], in [2], in assay [3], in assay [4], in assay [6] and in assay [7]. Besides, the molecule was called inactive in [8].

For `CC1=C(C(=O)Nc2ccccc2)S(=O)(=O)CCO1`, the molecule was classed as inactive in assay [1], in assay [2], in [5] and in assay [8]. In addition, the AC50 in [3] was 45.4 µM (active); in assay [4] it was 44.3 µM (active); in assay [6] it was 66.8 µM (active); in assay [7] it was 18.1 µM (active); in assay [9], 6.73 µM (active).

Regarding `NC(=O)C(F)(F)C(F)(F)F`, the molecule was called inactive in assay [1], in [2], in [3], in assay [4], in assay [6] and in assay [7]. Further, the outcome in assay [9] and in assay [8] was inactive.

Regarding `C=C(C)C(=O)OCC1CO1` (configuration not stated), the call in [1], in [2], in assay [3], in assay [4], in assay [5] and in [6] was inactive. Also, the outcome in assay [7], in assay [9] and in assay [8] was inactive.

On to `O=S1(=O)OCC2C(CO1)C1(Cl)C(Cl)=C(Cl)C2(Cl)C1(Cl)Cl` (configuration not stated), for which the AC50 is 171 µM (active) in [1], 8.33 µM (active) in [4], 2.9 µM (active) in assay [5] and 171 µM (active) in assay [8]. Also, the result in assay [2], in assay [3], in assay [6] and in assay [7] was inactive.

On to `CC(C)(C)c1ccccc1OP(=O)(Oc1ccccc1)Oc1ccccc1`, for which the result in assay [1], in assay [5], in assay [7], in assay [9] and in assay [8] was inactive. The AC50 in assay [2] was 14.8 µM (active); in assay [3], 100 µM (active); in assay [4] it was 27.1 µM (active); in assay [6] it was 116 µM (active).

With `CCOP(=S)(NC(C)C)Oc1ccccc1C(=O)OC(C)C` (configuration not stated), the molecule was called inactive in assay [1], in assay [2], in assay [3], in assay [5], in assay [6] and in assay [7]. The molecule was classed as inactive in [9] and in [8]. In addition, in [4], the AC50 is 26.5 µM (active).

`ClC(Cl)=C(c1ccc(Cl)cc1)c1ccccc1Cl`: the outcome in assay [1], in assay [2], in assay [7] and in assay [9] was inactive. Further, the AC50 was 36.5 µM (active) in [3]; 27.3 µM (active) in assay [4]; 27.2 µM (active) in assay [5]; 57.5 µM (active) in assay [6]; 27 µM (active) in [8].

As for `OCC(F)(F)OC(F)(F)C(F)(F)OC(F)(F)C(F)(F)OC(F)(F)F`, the outcome in assay [1], in assay [2], in assay [3], in assay [4], in assay [5] and in [6] was inactive. For the same molecule, the molecule was called inactive in assay [7] and in assay [8]. Also, in assay [4], the AC50 is 80.8 µM (active).

As for `CCN(CC)c1ccccc1`, the molecule was classed as inactive in [10], in [2], in assay [3], in assay [6] and in assay [7].

In the case of `COP(=O)(CCC(=O)NCO)OC`, the molecule was called inactive in assay [1], in assay [2], in assay [3], in [4], in [6] and in [7]. Moreover, the result in assay [9] and in [8] was inactive.

As for `N#C/C=C/c1ccccc1`, the molecule was classed as inactive in [1], in assay [2], in assay [3], in assay [4], in assay [5] and in assay [6]. The result in assay [7], in assay [9] and in [8] was inactive.

For the molecule `O=C(O)C(F)(OC(F)(F)C(F)(F)C(F)(F)F)C(F)(F)F` (configuration not stated), the outcome in assay [1], in assay [2], in [3], in assay [6], in assay [7] and in [9] was inactive. Also, the molecule was classed as inactive in [8].

In the case of `C=CC(=O)OCC(CC)(COC(=O)C=C)COC(=O)C=C`, the outcome in assay [2], in [7] and in assay [8] was inactive. Further, the AC50 in assay [3] was 12.1 µM (active); in assay [4] it was 16.8 µM (active); in assay [5] it was 35.9 µM (active); in assay [6] it was 113 µM (active).

As for `N#Cc1c(-c2ccc(Cl)cc2)[nH]c(C(F)(F)F)c1Br`, the AC50 in [2] was 0.0342 µM (active); in assay [3] it was 3.01 µM (active); in [5], 0.0823 µM (active); in assay [6] it was 0.0823 µM (active); in assay [9], 8.08 µM (active). The result in assay [4], in assay [7] and in assay [8] was inactive.

On to `CC(C)Nc1ccc(Nc2ccccc2)cc1`, for which the outcome in [2], in assay [7], in assay [9] and in [8] was inactive. Moreover, the AC50 is 60 µM (active) in assay [3], 32.4 µM (active) in assay [4] and 60 µM (active) in assay [6].

On to `Nc1ccc([N+](=O)[O-])cc1Cl`, for which the result in assay [2], in assay [3], in [4], in [6], in [7] and in assay [9] was inactive. Also, the outcome in assay [8] was inactive.

As to `O=[N+]([O-])c1cc(Cl)ccc1Cl`, the molecule was classed as inactive in [1], in [2], in assay [3], in [5], in assay [6] and in assay [7]. In addition, the call in assay [9] and in assay [8] was inactive.

One may read the AC50 as the midpoint of the concentration-response curve, whichever way the signal moves.
